Measurements taken from the supplement of paper PMC6411743.
± gives the standard deviation of the averaged measurements. Targets with the largest changes are over-represented here; the source holds about 6,500 in all.

Compound: Nc1ncnc2c1ncn2[C@@H]1O[C@H](COP(=O)(O)OP(=O)(O)OP(=O)(O)O)[C@@H](O)[C@H]1O [adenosine triphosphate]
Test: NP40-soluble protein abundance relative to vehicle (solubility fold change) (ratio); higher = more soluble protein in presence of ATP
Procedure, shortened: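 Data come from three independent experiments in which Dounce-homogenised Jurkat crude lysate was treated at eight concentrations from 0.1 to 10 mM. Treatment ran 10 min at room temperature and then 3 min at 37 °C, after which 0.8% NP40 and benzonase were added for 60 min at 4 °C before ultracentrifugation. The supernatant underwent TMT labelling and LC-MS/MS, and vsn-normalised intensities were expressed as fold change against the detergent-processed vehicle in each replicate.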

Sequence of UniProt P07902 (P07902 whole entry): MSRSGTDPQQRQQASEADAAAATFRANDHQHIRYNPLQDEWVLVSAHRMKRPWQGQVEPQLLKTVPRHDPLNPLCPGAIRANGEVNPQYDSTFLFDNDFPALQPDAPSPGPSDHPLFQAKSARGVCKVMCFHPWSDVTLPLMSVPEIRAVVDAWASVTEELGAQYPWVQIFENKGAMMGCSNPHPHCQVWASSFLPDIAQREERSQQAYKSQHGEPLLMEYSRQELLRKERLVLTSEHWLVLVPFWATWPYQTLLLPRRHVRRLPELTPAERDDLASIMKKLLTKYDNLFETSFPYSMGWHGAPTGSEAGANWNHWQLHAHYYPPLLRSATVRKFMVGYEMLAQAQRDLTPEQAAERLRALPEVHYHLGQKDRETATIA
Sequence of UniProt O94906 (O94906 whole entry): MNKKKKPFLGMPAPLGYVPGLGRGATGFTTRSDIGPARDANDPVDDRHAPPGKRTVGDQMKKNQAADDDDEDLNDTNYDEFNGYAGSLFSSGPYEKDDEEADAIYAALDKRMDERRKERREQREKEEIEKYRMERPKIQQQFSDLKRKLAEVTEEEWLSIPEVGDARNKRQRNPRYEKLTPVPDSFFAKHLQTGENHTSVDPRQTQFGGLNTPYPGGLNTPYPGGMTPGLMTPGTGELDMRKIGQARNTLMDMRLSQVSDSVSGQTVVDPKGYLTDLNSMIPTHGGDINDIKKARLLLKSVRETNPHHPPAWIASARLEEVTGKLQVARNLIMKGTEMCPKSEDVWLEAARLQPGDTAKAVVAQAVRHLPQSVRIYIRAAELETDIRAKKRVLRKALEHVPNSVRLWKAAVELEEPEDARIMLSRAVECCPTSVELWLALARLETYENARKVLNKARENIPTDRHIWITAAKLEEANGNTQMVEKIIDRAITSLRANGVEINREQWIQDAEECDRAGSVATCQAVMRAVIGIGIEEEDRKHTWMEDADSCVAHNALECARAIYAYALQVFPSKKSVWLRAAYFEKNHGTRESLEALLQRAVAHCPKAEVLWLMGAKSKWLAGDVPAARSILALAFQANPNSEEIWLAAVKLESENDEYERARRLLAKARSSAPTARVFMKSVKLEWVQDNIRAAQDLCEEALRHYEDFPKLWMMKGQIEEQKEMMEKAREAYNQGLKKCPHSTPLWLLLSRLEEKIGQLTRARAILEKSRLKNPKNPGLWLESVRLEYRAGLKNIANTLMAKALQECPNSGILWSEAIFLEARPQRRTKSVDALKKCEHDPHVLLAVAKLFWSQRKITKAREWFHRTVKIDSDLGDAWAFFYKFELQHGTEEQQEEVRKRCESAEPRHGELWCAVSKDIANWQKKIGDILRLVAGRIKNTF
Sequence of UniProt O75531 (O75531 whole entry): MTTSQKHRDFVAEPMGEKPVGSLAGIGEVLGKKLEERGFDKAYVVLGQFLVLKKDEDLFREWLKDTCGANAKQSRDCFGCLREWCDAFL
Sequence of UniProt P49711 (P49711 whole entry): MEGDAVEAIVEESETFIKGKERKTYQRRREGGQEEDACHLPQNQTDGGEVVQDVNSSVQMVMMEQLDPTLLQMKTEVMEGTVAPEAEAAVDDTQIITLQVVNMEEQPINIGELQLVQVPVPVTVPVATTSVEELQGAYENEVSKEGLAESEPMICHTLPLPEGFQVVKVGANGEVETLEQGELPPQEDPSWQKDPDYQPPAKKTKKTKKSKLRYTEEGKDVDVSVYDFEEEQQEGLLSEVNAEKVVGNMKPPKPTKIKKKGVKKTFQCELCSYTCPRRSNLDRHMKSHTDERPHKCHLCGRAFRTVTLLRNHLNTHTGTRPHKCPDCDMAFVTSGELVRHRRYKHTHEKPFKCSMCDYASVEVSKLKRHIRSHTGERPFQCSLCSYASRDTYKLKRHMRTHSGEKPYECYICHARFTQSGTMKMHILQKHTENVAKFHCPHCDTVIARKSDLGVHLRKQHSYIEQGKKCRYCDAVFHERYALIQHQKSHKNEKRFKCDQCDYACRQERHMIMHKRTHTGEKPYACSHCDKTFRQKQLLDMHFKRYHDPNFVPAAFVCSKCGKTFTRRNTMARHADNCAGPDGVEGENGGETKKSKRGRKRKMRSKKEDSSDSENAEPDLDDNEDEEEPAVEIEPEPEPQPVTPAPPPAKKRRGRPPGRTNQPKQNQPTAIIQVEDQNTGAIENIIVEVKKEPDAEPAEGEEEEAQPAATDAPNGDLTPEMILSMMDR
Sequence of UniProt P14550 (P14550 whole entry): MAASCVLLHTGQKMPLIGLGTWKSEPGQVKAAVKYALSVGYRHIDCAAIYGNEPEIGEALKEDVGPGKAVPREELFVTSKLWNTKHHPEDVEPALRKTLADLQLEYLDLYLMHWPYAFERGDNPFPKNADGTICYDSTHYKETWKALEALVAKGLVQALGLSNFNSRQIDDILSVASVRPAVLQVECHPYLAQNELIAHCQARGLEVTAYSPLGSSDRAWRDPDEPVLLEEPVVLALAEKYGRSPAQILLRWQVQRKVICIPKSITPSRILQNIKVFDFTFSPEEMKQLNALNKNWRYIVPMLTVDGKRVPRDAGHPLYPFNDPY
Sequence of UniProt P23458 (P23458 whole entry): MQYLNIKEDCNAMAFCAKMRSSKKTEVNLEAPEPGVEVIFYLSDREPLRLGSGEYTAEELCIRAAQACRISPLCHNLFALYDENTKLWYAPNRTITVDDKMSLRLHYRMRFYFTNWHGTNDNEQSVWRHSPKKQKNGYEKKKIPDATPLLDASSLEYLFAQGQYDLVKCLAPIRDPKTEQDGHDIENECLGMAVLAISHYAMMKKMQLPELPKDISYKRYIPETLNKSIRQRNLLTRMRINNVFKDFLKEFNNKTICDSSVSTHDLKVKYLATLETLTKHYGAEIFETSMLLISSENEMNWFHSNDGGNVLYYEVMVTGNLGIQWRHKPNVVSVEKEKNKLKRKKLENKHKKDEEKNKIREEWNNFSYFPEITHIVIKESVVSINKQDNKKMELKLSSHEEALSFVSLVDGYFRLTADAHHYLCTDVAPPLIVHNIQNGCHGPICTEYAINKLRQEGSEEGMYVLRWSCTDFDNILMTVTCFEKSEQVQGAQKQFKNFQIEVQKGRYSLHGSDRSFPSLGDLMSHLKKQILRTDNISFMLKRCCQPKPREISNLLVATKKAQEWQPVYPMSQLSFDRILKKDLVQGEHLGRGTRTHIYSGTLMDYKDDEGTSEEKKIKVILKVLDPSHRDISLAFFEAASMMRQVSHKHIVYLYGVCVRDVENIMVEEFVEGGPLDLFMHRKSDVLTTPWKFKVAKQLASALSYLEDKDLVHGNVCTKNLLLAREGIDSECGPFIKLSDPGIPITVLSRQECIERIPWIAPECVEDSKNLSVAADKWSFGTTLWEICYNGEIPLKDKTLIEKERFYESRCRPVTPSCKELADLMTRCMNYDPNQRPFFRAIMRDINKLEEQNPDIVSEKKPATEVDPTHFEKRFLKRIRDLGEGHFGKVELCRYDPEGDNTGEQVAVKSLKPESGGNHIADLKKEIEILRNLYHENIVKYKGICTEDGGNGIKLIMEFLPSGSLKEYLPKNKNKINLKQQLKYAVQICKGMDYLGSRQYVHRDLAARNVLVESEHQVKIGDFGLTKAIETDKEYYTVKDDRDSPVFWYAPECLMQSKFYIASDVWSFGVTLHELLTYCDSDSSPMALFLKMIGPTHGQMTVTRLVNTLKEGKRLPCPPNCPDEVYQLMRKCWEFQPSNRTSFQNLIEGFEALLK
Sequence of UniProt O95757 (O95757 whole entry): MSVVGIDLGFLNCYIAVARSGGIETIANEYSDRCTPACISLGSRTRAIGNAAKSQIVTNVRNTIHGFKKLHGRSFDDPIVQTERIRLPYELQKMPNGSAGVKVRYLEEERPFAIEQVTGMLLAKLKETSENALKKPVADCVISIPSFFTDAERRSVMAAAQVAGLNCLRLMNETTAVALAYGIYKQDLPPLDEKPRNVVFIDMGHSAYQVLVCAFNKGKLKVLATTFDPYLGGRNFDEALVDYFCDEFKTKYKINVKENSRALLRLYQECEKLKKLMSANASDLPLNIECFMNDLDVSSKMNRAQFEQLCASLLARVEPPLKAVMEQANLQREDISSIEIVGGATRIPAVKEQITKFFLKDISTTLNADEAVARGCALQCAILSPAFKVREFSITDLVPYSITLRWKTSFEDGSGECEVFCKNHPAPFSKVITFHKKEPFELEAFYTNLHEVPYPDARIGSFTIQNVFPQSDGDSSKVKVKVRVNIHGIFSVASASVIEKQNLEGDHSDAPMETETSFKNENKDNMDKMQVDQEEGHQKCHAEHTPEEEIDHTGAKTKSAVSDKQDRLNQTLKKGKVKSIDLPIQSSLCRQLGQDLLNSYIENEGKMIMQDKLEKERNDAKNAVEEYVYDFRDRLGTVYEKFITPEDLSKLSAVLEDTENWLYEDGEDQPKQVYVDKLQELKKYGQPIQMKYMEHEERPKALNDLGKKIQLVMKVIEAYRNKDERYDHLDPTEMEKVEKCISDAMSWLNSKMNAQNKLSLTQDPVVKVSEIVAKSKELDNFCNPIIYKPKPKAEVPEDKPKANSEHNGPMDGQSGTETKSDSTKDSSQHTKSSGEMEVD
Sequence of UniProt P06576 (P06576 whole entry, one chain of several): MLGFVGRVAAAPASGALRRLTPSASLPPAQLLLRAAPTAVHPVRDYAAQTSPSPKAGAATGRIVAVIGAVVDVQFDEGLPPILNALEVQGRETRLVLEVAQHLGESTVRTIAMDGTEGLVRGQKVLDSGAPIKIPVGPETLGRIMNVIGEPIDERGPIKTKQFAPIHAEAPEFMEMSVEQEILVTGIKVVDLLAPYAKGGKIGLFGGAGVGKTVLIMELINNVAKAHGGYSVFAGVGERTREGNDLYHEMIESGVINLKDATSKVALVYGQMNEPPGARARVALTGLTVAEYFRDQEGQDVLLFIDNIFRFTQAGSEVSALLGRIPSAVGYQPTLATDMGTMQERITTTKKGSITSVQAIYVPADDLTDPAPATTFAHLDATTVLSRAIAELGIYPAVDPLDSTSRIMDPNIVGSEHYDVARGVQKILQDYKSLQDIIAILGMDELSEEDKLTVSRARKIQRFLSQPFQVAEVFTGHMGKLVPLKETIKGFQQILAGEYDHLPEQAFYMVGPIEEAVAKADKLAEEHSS

Target	NP40-soluble protein abundance (concentration: 1mM)	NP40-soluble protein abundance (concentration: 2mM)	NP40-soluble protein abundance (concentration: 4mM)	NP40-soluble protein abundance (concentration: 6mM)	NP40-soluble protein abundance (concentration: 8mM)	NP40-soluble protein abundance (concentration: 10mM)
SFPQ (UniProt P23246)	1.125 ± 0.0082	1.302 ± 0.0053	1.67 ± 0.042	1.72 ± 0.18	1.81 ± 0.11	1.68 ± 0.17
C1QBP (UniProt Q07021)	1.15 ± 0.48	0.69 ± 0.36	1.21 ± 0.26	0.585 ± 0.18	1.19 ± 0.24	0.587 ± 0.2
HSPA4L (UniProt O95757)	0.964 ± 0.015	0.9785 ± 0.0092	0.951 ± 0.018	0.987 ± 0.018	0.937 ± 0.036	0.949 ± 0.019
UniProt P09471-2	1.04 ± 0.059	0.979 ± 0.043	0.949 ± 0.052	0.975 ± 0.1	0.9637 ± 0.0096	0.969 ± 0.014
PHKA2 (UniProt P46019)	0.975 ± 0.071	0.9386 ± 0.0054	0.92 ± 0.033	0.932 ± 0.087	0.95 ± 0.028	0.919 ± 0.029
IDH1 (UniProt O75874)	0.993 ± 0.056	0.988 ± 0.038	0.94 ± 0.052	0.94 ± 0.081	0.957 ± 0.04	0.949 ± 0.027
UniProt P61225	1.01 ± 0.074	0.921 ± 0.091	0.92 ± 0.082	0.846 ± 0.11	0.932 ± 0.065	0.932 ± 0.016
SGPL1 (UniProt O95470)	1.05 ± 0.14	1.03 ± 0.1	1.02 ± 0.086	0.965 ± 0.094	1.07 ± 0.079	1.06 ± 0.075
UniProt P08243|P08243-2|P08243-3	1.1 ± 0.13	1.1 ± 0.12	1.1 ± 0.11	1.03 ± 0.14	1.15 ± 0.12	1.09 ± 0.097
UniProt P55769	1.03 ± 0.15	1.06 ± 0.11	1.13 ± 0.13	1.23 ± 0.11	1.28 ± 0.049	1.33 ± 0.24
HMGN2 (UniProt P05204)	1.06 ± 0.36	1.27 ± 0.42	1.29 ± 0.44	1.67 ± 0.9	1.55 ± 0.41	2.08 ± 1.5
UniProt P63218	0.812 ± 0.15	0.735 ± 0.17	0.799 ± 0.22	0.72 ± 0.12	0.77 ± 0.16	0.678 ± 0.18
UniProt Q01543|Q01543-3|Q01543-2	0.989 ± 0.05	0.997 ± 0.013	0.996 ± 0.032	1.01 ± 0.048	0.969 ± 0.033	0.9608 ± 0.0033
UniProt Q02078-2|Q02078-6	0.954 ± 0.086	0.939 ± 0.046	0.936 ± 0.065	0.926 ± 0.036	0.907 ± 0.032	0.949 ± 0.048
UniProt P26368|P26368-2	1.96 ± 0.078	1.99 ± 0.078	2.01 ± 0.076	2.06 ± 0.032	2.11 ± 0.079	2.09 ± 0.12
CTCF (UniProt P49711)	1.02 ± 0.027	0.993 ± 0.036	0.972 ± 0.034	0.895 ± 0.046	0.927 ± 0.032	0.894 ± 0.027
FXR2 (UniProt P51116)	1.68 ± 0.23	1.77 ± 0.15	2.06 ± 0.29	2.24 ± 0.27	2.26 ± 0.3	2.33 ± 0.26
COX5B (UniProt P10606)	0.9588 ± 0.0074	0.963 ± 0.013	0.966 ± 0.032	1.01 ± 0.028	0.936 ± 0.055	0.929 ± 0.012
AKR1A1 (UniProt P14550)	0.989 ± 0.046	0.979 ± 0.047	0.956 ± 0.048	0.959 ± 0.086	0.986 ± 0.059	0.944 ± 0.05
UniProt P35251|P35251-2	1.23 ± 0.086	1.36 ± 0.093	1.45 ± 0.1	1.58 ± 0.11	1.51 ± 0.069	1.56 ± 0.084

Target	NP40-soluble protein abundance (concentration: 1mM)	NP40-soluble protein abundance (concentration: 2mM)	NP40-soluble protein abundance (concentration: 4mM)	NP40-soluble protein abundance (concentration: 6mM)	NP40-soluble protein abundance (concentration: 8mM)	NP40-soluble protein abundance (concentration: 10mM)
PRPF6 (UniProt O94906)	1.31 ± 0.017	1.5 ± 0.12	1.79 ± 0.13	1.97 ± 0.2	2.18 ± 0.15	2.36 ± 0.21
JAK1 (UniProt P23458)	1.21 ± 0.015	1.21 ± 0.022	1.23 ± 0.032	1.16 ± 0.043	1.27 ± 0.047	1.26 ± 0.041
GALT (UniProt P07902)	0.994 ± 0.016	0.972 ± 0.068	0.983 ± 0.053	0.9753 ± 0.0077	0.935 ± 0.029	0.947 ± 0.02
IARS (UniProt P41252)	1.1 ± 0.14	1 ± 0.072	0.974 ± 0.058	0.905 ± 0.059	1.05 ± 0.035	0.975 ± 0.078
UniProt O94925|O94925-3	1.02 ± 0.071	0.968 ± 0.035	0.981 ± 0.078	0.944 ± 0.05	0.978 ± 0.061	0.947 ± 0.039
PPP2CA (UniProt P67775)	0.959 ± 0.061	0.925 ± 0.0053	0.908 ± 0.021	0.962 ± 0.033	0.9033 ± 0.007	0.9 ± 0.085
TPMT (UniProt P51580)	1 ± 0.084	1 ± 0.077	0.985 ± 0.064	0.954 ± 0.12	0.992 ± 0.057	0.979 ± 0.044
UniProt P08134|Q5JR08	0.974 ± 0.053	0.998 ± 0.031	0.975 ± 0.024	1 ± 0.05	0.957 ± 0.067	0.971 ± 0.027
ZBTB11 (UniProt O95625)	1.03 ± 0.057	1.004 ± 0.0071	1.03 ± 0.053	0.949 ± 0.021	0.97 ± 0.015	0.979 ± 0.04
UniProt P42285	1.07 ± 0.07	1.06 ± 0.035	1.09 ± 0.033	1.07 ± 0.031	1.2 ± 0.013	1.21 ± 0.066
UniProt P60228	0.999 ± 0.024	0.999 ± 0.051	1.08 ± 0.035	1.23 ± 0.063	1.34 ± 0.073	1.49 ± 0.12
RFC3 (UniProt P40938)	1.25 ± 0.036	1.3 ± 0.041	1.31 ± 0.041	1.31 ± 0.039	1.35 ± 0.061	1.36 ± 0.046
UniProt P21675|P21675-12|P21675-2|P21675-3|P21675-4|P21675-5|P21675-6|P21675-7|P21675-9	1.11 ± 0.067	1.11 ± 0.048	1.11 ± 0.066	1.15 ± 0.14	1.2 ± 0.079	1.19 ± 0.091
UniProt P11388|P11388-2|P11388-3|P11388-4	1.31 ± 0.066	1.41 ± 0.062	1.64 ± 0.06	1.76 ± 0.074	1.99 ± 0.11	2.03 ± 0.14
UniProt P08621|P08621-2	1.33 ± 0.049	1.42 ± 0.083	1.59 ± 0.078	1.74 ± 0.096	1.88 ± 0.077	1.97 ± 0.14
TOP1 (UniProt P11387)	1.05 ± 0.019	1.088 ± 0.0094	1.22 ± 0.028	1.42 ± 0.035	1.599 ± 0.0062	1.78 ± 0.074
UniProt P12268|H0Y4R1	1.14 ± 0.2	0.858 ± 0.18	0.957 ± 0.03	0.745 ± 0.14	0.636 ± 0.064	0.587 ± 0.058
ACSL3 (UniProt O95573)	1.02 ± 0.05	1.05 ± 0.028	1.03 ± 0.036	1 ± 0.11	1.03 ± 0.041	1.01 ± 0.031
UniProt P18583|P18583-5|P18583-7|P18583-9	1.28 ± 0.057	1.3 ± 0.075	1.36 ± 0.099	1.49 ± 0.14	1.45 ± 0.095	1.55 ± 0.13
EMD (UniProt P50402)	1.13 ± 0.096	1.16 ± 0.1	1.14 ± 0.11	1.11 ± 0.1	1.12 ± 0.086	1.15 ± 0.05

Target	NP40-soluble protein abundance (concentration: 1mM)	NP40-soluble protein abundance (concentration: 2mM)	NP40-soluble protein abundance (concentration: 4mM)	NP40-soluble protein abundance (concentration: 6mM)	NP40-soluble protein abundance (concentration: 8mM)	NP40-soluble protein abundance (concentration: 10mM)
UniProt P06576|F8W0P7	0.822 ± 0.18	1.04 ± 0.22	0.825 ± 0.21	1.07 ± 0.2	1.05 ± 0.16	0.814 ± 0.21
GAA (UniProt P10253)	0.981 ± 0.012	1.01 ± 0.021	1 ± 0.028	0.972 ± 0.015	0.962 ± 0.055	0.997 ± 0.033
FBL (UniProt P22087)	1.11 ± 0.075	1.13 ± 0.058	1.25 ± 0.047	1.544 ± 0.0074	1.93 ± 0.025	2.51 ± 0.15
UniProt Q01196|Q01196-8|Q01196-2	1.07 ± 0.026	1.08 ± 0.024	1.11 ± 0.016	1.17 ± 0.034	1.15 ± 0.028	1.21 ± 0.034
GALK2 (UniProt Q01415)	0.938 ± 0.068	0.975 ± 0.073	0.985 ± 0.012	0.86 ± 0.12	0.956 ± 0.066	0.968 ± 0.037
BANF1 (UniProt O75531)	5.83 ± 1.6	5.36 ± 0.56	5.89 ± 1.4	6.26 ± 1.4	5.6 ± 0.81	5.02 ± 1.8
TMEM63A (UniProt O94886)	0.9962 ± 0.0062	1.016 ± 0.004	1.01 ± 0.023	1.0012 ± 0.00078	0.961 ± 0.024	0.979 ± 0.01
ATRN (UniProt O75882)	0.928 ± 0.039	0.947 ± 0.048	0.975 ± 0.015	0.959 ± 0.095	0.896 ± 0.01	0.899 ± 0.057
VAMP7 (UniProt P51809)	0.955 ± 0.046	0.958 ± 0.05	0.938 ± 0.028	0.894 ± 0.1	0.943 ± 0.044	0.945 ± 0.044
UniProt P06493	1.05 ± 0.054	1.06 ± 0.053	1.03 ± 0.063	1.03 ± 0.1	1.05 ± 0.058	1.05 ± 0.015
UniProt O96028|O96028-3|O96028-5	1.31 ± 0.054	1.45 ± 0.072	1.54 ± 0.11	1.62 ± 0.12	1.62 ± 0.12	1.74 ± 0.18
UniProt P54274|P54274-2	1.14 ± 0.12	1.27 ± 0.17	1.43 ± 0.17	1.69 ± 0.26	1.58 ± 0.25	1.88 ± 0.35
UROS (UniProt P10746)	0.973 ± 0.029	0.988 ± 0.041	0.98 ± 0.061	0.968 ± 0.038	0.95 ± 0.059	0.927 ± 0.054
CCT8 (UniProt P50990)	0.976 ± 0.029	0.909 ± 0.033	0.823 ± 0.036	0.86 ± 0.12	0.842 ± 0.081	0.835 ± 0.063
RBM34 (UniProt P42696)	1.16 ± 0.026	1.21 ± 0.059	1.4 ± 0.097	1.57 ± 0.1	1.7 ± 0.18	1.85 ± 0.21
XRCC5 (UniProt P13010)	1.04 ± 0.055	1.01 ± 0.051	0.996 ± 0.039	0.961 ± 0.076	1 ± 0.024	0.993 ± 0.057
IGHMBP2 (UniProt P38935)	1.41 ± 0.11	1.59 ± 0.088	1.84 ± 0.09	2.01 ± 0.13	2.19 ± 0.2	2.4 ± 0.14
PSMC2 (UniProt P35998)	0.9515 ± 0.0057	0.914 ± 0.029	0.882 ± 0.016	0.908 ± 0.1	0.899 ± 0.053	0.894 ± 0.047
UniProt P50213|H0YLF8	0.98 ± 0.039	0.963 ± 0.04	0.922 ± 0.036	0.95 ± 0.058	0.949 ± 0.057	0.932 ± 0.043
ARF3 (UniProt P61204)	1.05 ± 0.21	1.01 ± 0.17	1.04 ± 0.13	0.961 ± 0.23	1.05 ± 0.073	0.996 ± 0.08
